Inconclusive results are not listed. The source made the active and inactive calls. Unless noted, the call rests on the fitted dose curve; in most records, active means well fitted curve in the direction sought with a large enough effect in the repeat runs; inconclusive means weak or mixed curves; inactive means no such curve, though single readings can be large; an effect the other way counts as inactive or inconclusive.

A short description of test [1]: qHTS assay to identify small molecule antagonists of the retinoid acid receptor (RAR) signaling pathway - cell viability counter screen (AID 1159551). Further: nearly all actives have a fitted effect of over 35% in size. An outline of the steps:
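Cells (C3RL4) are plated, incubated overnight, dosed with compound in DMSO, then given retinol at 1 uM final. After 6 h at 37 C, CellTiter-Glo is added and luminescence read following 30 min at room temperature.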

Test [2] can be described thus: qHTS assay to identify small molecule agonists of the retinoic acid receptor (RAR) signaling pathway (AID 1159553). The gist of the method: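 Seed C3RL4 reporter cells at 1,000 per well and incubate overnight at 37 C. Add compounds in DMSO, incubate 6 hr. Add luciferase reagent, wait 30 min at room temperature, read luminescence.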
A general note: qHTS replaces the single test concentration by a dilution series.

The nature of test [3]: qHTS assay to identify small molecule antagonists of the estrogen related receptor (ERR) signaling pathway from Tox21 library - cell viability counter screen (AID 1224834). Further: nearly all actives have a fitted effect of over 30% in size. Further: potency means the concentration at half of the fitted maximal effect. The gist of the method: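 ERR cells, 2,000/well; 6 h settle at 37 C/5% CO2; pin-tool compound transfer in DMSO; 17.5 h at 37 C; CellTiter-Fluor, 30 min; fluorescence intensity.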
Test [4] concerns the target Luciferin 4-monooxygenase (Photinus pyralis) (UniProt P08659). Briefly: qHTS assay to identify small molecule inhibitors of firefly luciferase (AID 1224835). Further: series mostly up to about 120 µM; nearly all actives have a fitted effect of over 25% in size. The gist of the method:
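Inhibition of purified Photinus luciferase is measured by luminescence. Substrate levels (D-luciferin, ATP) sit at their KM values. Each compound is tested in a concentration series.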

Test [5] concerns the target Nuclear receptor subfamily 1 group I member 3 (Homo sapiens) (UniProt Q14994). Briefly: qHTS assay to identify small molecule antagonists of the constitutive androstane receptor (CAR) signaling pathway (AID 1224838).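 Further: HepG2 cells stably expressing hCAR with CYP2B6 luciferase reporter stimulated by CITCO; nearly all actives have a fitted effect of over 40% in size.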 The gist of the method: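 Antagonist mode used CITCO at a final 50 nM to activate CAR in human hepatoma HepG2 cells carrying stable hCAR and a 2.2 kb CYP2B6 promoter-luciferase construct. Compounds were tested at 15 concentrations over 24 h, with luminescence as the end point.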

Test [6] is described as follows: qHTS assay to identify small molecule antagonists of the estrogen related receptor signaling pathway with the pleiotropic PPARgamma coactivator (PGC) from Tox21 10K library (AID 1224841; call rule not given here; further: actives are mostly falling curves and most rising ones were filed inactive; nearly all actives have a fitted effect of over 50% in size; further: potency means the concentration at half of the fitted maximal effect). An outline of the steps:
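Steps: plate 2,000 PGC/ERR cells per well; incubate 6 h at 37 C with 5% CO2; transfer compounds from DMSO stocks by pin tool; incubate 18 h at 37 C; add One-Glo; measure luminescence 30 min later.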

Test [7] has as its target Thyrotropin receptor (Homo sapiens) (UniProt P16473). Briefly: qHTS assay to identify small molecule agonists of the thyroid stimulating hormone receptor (TSHR) signaling pathway (AID 1224843; calls by dose curve; further: nearly all actives have a fitted effect of over 45% in size). The gist of the method:
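Agonist activity read as cAMP rise via d2/cryptate HTRF competition, 1 h room-temperature detection, in HEK293 cells expressing TSHR. Fifteen-point titrations, each run in triplicate, with a 30 min room-temperature incubation beforehand.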

A short description of test [8]: qHTS assay to identify small molecule agonists of the hypoxia (HIF-1) signaling pathway - cell viability counter screen (AID 1224844; calls by dose curve; further: nearly all actives have a fitted effect of over 50% in size). The gist of the method: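 Cytotoxicity was measured in parallel with the HRE-driven beta-lactamase readout: after 17 hrs of compound exposure at 37C, HRE-bla ME-180 cells received CellTiter-Glo and luminescence was recorded 30 min later.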

Test [9] is described as follows: qHTS assay to identify small molecule antagonists of the estrogen related receptor (ERR) signaling pathway - cell viability counter screen (AID 1224818). Further: series mostly up to about 46 µM. The gist of the method:
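ERR cells, 2,000/well; 6 h settle at 37 C/5% CO2; compound pin transfer (DMSO); 17.5 h at 37 C; CellTiter-Fluor, 30 min, fluorescence read.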

Test [10] can be described thus: qHTS assay to identify small molecule antagonists of the estrogen related receptor signaling pathway with the pleiotropic PPARgamma coactivator (PGC) cell viability counter screen (AID 1224822;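 further: series mostly up to about 46 µM; viability read after 17.5 h compound exposure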). The gist of the method: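 Multiplexed viability counter screen run in PGC/ERR cells treated with compounds for 17.5 h at 37 C; live-cell protease signal measured by CellTiter-Fluor fluorescence.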

A short description of test [11]: qHTS assay to identify small molecule agonists of the constitutive androstane receptor (CAR) signaling pathway - cell viability counter screen (AID 1224836). Further: series mostly up to about 92 µM; nearly all actives have a fitted effect of over 45% in size. The gist of the method:
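Using CellTiter-Fluor, viability of HepG2 cells harbouring hCAR and CYP2B6-2.2kb was measured following 23 h incubation with a 15-concentration compound series plus PK11195 (0.75 uM final).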

Test [12] in a line: qHTS assay to identify small molecule antagonists of the constitutive androstane receptor (CAR) signaling pathway - cell viability counter screen (AID 1224837). Further: series mostly up to about 92 µM; nearly all actives have a fitted effect of over 45% in size. The gist of the method: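 Viability was measured with CellTiter-Fluor in a HepG2 line carrying stably transfected hCAR and a CYP2B6-2.2kb construct. Cells were exposed for 23 hr at 37 C to 15 compound concentrations with 50 nM CITCO as agonist.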

For test [13], the target named is Nuclear receptor subfamily 1 group I member 3 (Homo sapiens) (UniProt Q14994). Nature of the test: qHTS assay to identify small molecule agonists of the constitutive androstane receptor (CAR) signaling pathway (AID 1224839). Further: nearly all actives have a fitted effect of over 15% in size. Further: potency means the concentration at half of the fitted maximal effect. The gist of the method: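 Double-stable HepG2 cells (hCAR, CYP2B6-2.2kb) seeded 4 h before compound addition. Exposure 24 h with 0.75 uM PK11195 final. Luciferase detected by ONE-Glo.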
Sequence of Nuclear receptor subfamily 1 group I member 3 (Homo sapiens) (Q14994 whole entry, looked up): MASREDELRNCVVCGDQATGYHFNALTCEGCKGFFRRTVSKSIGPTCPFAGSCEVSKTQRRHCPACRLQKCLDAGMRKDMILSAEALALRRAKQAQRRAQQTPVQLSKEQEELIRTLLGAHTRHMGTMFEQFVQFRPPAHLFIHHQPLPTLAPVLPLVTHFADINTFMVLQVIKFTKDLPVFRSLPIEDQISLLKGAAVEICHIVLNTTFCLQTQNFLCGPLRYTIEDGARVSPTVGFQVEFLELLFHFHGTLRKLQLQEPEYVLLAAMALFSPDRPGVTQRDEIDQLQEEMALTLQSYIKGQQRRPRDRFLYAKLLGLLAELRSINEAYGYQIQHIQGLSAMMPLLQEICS

Test [14] in a line: qHTS assay to identify small molecule antagonists of the estrogen related receptor signaling pathway with the pleiotropic PPARgamma coactivator (PGC) from Tox21 10K library - cell viability counter screen (AID 1224840; active means well fitted cell-killing curve with a large enough effect in the repeat runs, not every such curve was filed as active; further: nearly all actives have a fitted effect of over 40% in size). The gist of the method:
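Multiplexed viability counter screen in the PGC/ERR cell line: cells treated with DMSO-dissolved compounds for 17.5 hours at 37 C, then viability measured as CellTiter-Fluor fluorescence.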

Test [15] is described as follows: qHTS assay to identify small molecule antagonists of the retinoic acid receptor (RAR) signaling pathway (AID 1159552; further: nearly all actives have a fitted effect of over 50% in size). An outline of the steps:
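C3RL4 RARE-luc cells, overnight plating; retinol 1 uM final added right after compound; 6 hr 37 C; luciferase read at 30 min RT.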

Test [16] in a line: qHTS assay to identify small molecule agonists of the estrogen related receptor signaling pathway with the pleiotropic PPARgamma coactivator (PGC) from Tox21 10K library (AID 1224842). Further: nearly all actives have a fitted effect of over 15% in size. The gist of the method: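 Luminescence from One-Glo (30 min, room temperature) measured after PGC/ERR cells had 18 h at 37 C with pinned compound (23 nL in DMSO). Cells had been seeded at 2,000 per well and pre-incubated 6 h.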

Sequence of Thyrotropin receptor (Homo sapiens) (P16473 whole entry, looked up): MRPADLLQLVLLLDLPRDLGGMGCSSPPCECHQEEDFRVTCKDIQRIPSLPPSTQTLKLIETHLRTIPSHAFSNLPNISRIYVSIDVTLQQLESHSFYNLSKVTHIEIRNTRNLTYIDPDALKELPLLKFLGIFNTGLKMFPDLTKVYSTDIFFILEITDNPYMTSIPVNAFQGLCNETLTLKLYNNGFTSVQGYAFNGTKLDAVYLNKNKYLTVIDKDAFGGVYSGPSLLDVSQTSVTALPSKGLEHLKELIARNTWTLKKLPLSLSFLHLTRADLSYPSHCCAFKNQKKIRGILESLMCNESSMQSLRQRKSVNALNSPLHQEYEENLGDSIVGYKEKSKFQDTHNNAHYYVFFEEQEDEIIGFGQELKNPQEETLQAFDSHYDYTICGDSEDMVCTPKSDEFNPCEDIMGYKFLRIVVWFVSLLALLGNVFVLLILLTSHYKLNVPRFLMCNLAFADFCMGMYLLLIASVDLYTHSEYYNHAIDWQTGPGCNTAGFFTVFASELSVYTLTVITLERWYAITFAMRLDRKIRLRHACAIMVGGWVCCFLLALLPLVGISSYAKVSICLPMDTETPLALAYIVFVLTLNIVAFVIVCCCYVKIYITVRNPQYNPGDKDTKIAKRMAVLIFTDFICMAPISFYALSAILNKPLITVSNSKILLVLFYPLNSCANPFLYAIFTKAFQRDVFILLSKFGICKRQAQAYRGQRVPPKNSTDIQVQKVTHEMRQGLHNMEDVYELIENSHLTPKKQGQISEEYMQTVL
Sequence of Luciferin 4-monooxygenase (Photinus pyralis) (P08659 whole entry, looked up): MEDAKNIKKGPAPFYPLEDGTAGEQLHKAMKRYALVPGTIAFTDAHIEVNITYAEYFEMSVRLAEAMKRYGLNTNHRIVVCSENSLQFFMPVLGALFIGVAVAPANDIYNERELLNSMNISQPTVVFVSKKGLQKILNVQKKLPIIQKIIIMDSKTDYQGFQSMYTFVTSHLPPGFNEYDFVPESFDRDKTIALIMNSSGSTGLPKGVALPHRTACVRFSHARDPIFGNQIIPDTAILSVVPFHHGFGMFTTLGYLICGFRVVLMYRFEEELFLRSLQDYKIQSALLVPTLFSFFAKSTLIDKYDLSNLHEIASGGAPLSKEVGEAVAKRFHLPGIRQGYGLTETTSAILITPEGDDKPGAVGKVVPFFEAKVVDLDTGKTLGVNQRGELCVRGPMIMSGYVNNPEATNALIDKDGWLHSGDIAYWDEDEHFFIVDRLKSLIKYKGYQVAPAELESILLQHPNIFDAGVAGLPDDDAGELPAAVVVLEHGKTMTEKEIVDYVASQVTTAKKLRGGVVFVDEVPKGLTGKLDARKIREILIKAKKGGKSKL

Regarding `O=[N+]([O-])c1cccc2c([N+](=O)[O-])cccc12`, the Potency entry in test [1], in test [2], in [4], in test [5], in test [7] and in test [8] was “inactive” each time. Moreover, the Potency in [3] is 61.4 µM (active); in test [6], 34.6 µM (active).

`COc1ccc(C(=O)N2CCCC2=O)cc1`: the compound was called inactive in test [9] and in test [10]. Besides, the Potency entry in [3], in test [4], in test [11], in [12], in [5] and in test [13] was “inactive” throughout. Besides, the Potency entry in [14], in test [7] and in test [8] was “inactive” each time.

`CCCSP(=S)(OCC)Oc1ccc(Cl)cc1Cl` (stereo unspecified): the Potency entry in test [15], in test [2], in test [3], in test [4], in test [11] and in test [12] was “inactive” throughout. The Potency entry in test [5], in test [14], in [6], in [7] and in test [8] was “inactive” each time. Besides, the Potency in test [13] is 27.3 µM (active).

Take `CC(=O)Nc1cc([As](=O)(O)O)ccc1O`: the Potency entry in test [15], in test [2], in test [3], in [4], in test [11] and in test [12] was “inactive” throughout. In addition, the Potency entry in [5], in test [13], in [14], in [6], in test [7] and in test [8] was “inactive” throughout.

For `Fc1ccc(C2(Cn3cncn3)OC2c2ccccc2Cl)cc1` (stereo unspecified), the Potency result in test [1], in test [2], in test [4], in test [12], in test [5] and in [13] was “inactive” throughout. The Potency entry in test [7] and in test [8] was “inactive” in each case. The Potency in test [6] was 38.6 µM (active). Moreover, the compound was called inactive in [16].

Regarding `O=C1CN=C(c2ccccc2)c2cc([N+](=O)[O-])ccc2N1`, the Potency result in test [1], in test [3], in [4], in [11], in [12] and in [14] was “inactive” in each case. Further, the Potency result in test [6], in test [7] and in [8] was “inactive” throughout.

In the case of `CCN(Cc1ccc(Cl)nc1)/C(=C/[N+](=O)[O-])NC`, the Potency entry in test [1], in test [3], in test [4], in test [11], in test [12] and in test [5] was “inactive” throughout. For the same compound, the Potency entry in test [13], in [14] and in [7] was “inactive” throughout.

The record behind these values is PubChem BioAssay (Tox21).
